A selection: hits, their analogues and other compounds. The true share with any hit is near 7.3%.
Luc counter: counter-screen: inhibitors of Kinase-Glo firefly luciferase; Q27757; Kinase-Glo luciferase, ATP luminescence, 8 min; Potency, µM (doses to about 38.3 µM), actives largely listed as inhibitors; 200,000 compounds, 0.28% hits; AID 1379; note: nearly all actives have a fitted effect of over 60% in size
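Light output from Kinase-Glo luciferase with luciferin and 10 uM ATP in 50 mM imidazole pH 7.2, KCl, MgCl2, Tween 20, BSA; compound pin-delivered, 8-min ambient incubation, then luminescence read.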
ELG1 genotoxic: induces genotoxicity in HEK293T cells with luciferase-tagged ELG1. AID 504466. 330,000 compounds, 1.3% hits. Potency, µM (top dose mostly 46 µM), most hits filed as activators. HEK293T ELG1-luciferase reporter, luminescence, 16 h; note: nearly all actives have a fitted effect of over 60% in size
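ELG1-luciferase HEK293T cells, 2,000/well; compound pinned in; 16 hr, 37 °C, 5% CO2; ONE-Glo, 30 min RT; luminescence on CCD imager.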
NPC1 promoter act: NPC1 promoter activation; 320,000 compounds, 2.4% hits; Huh7 NPC1 promoter luciferase reporter, 24 h; AID 485313; Potency, µM (series often up to 9.22 µM), usual class: activators; note: nearly all actives have a fitted effect of over 60% in size
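Stable NPC1-promoter luciferase Huh7 line; cpd (DMSO) 24 h, 37 °C, 5% CO2; Amplite luciferase reagent 10 min RT; luminescence readout. qHTS format.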
FLuc modulator: inhibits or activates purified firefly luciferase, miR-21 counter-screen; P08659; purified FLuc, Km substrates, luminescence inhibition; Potency, µM (highest dose often 57.5 µM), usual class: inhibitors; 360,000 compounds, 6.9% hits; note: nearly all actives have a fitted effect of over 55% in size
Target sequence (P08659 whole entry, looked up): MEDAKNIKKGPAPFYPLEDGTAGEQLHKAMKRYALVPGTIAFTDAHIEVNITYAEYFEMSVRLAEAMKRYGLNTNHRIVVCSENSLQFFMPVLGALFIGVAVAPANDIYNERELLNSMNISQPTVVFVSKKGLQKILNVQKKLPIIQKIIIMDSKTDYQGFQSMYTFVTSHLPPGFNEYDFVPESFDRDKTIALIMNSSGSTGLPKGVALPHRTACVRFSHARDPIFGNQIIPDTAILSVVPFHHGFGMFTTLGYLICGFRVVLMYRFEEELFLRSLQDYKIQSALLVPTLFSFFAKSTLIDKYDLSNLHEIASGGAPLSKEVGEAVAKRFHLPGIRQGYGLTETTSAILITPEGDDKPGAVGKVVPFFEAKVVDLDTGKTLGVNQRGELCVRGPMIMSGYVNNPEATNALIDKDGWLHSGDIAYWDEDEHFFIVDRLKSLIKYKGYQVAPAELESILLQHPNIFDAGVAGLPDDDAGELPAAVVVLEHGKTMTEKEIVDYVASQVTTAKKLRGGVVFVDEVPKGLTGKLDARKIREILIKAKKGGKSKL
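Purified P. pyralis luciferase, 10 nM final, with Km-level 10 uM D-luciferin and 10 uM ATP in 50 mM Tris acetate pH 7.5, 10 mM Mg acetate, 0.01% Tween-20, 0.05% BSA; 6-point qHTS titration about 60 µM downward; luminescence read.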
Rab9 promoter act: activates the Rab9 promoter. Potency, µM (titrated, usually from 9.22 µM), hits mostly activators. Huh7 Rab9 promoter-luciferase reporter, luminescence, 24 h. 320,000 compounds, 2.8% hits. AID 485297; note: nearly all actives have a fitted effect of over 60% in size
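Cells were plated at 1500 per well in reduced-serum medium with 10% FBS and left 2 h. Compound in DMSO was then added for 24 h at 37 °C. Reporter signal was read by luminescence after 10 min with luciferase detection reagent.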
SMN2 splice enh: enhancers of SMN2 splice variant expression; Potency, µM (top dose mostly 46.1 µM), hits mostly activators; 210,000 compounds, 2.8% hits; HEK293 SMN2-luciferase splicing reporter, luminescence, 30-36 h; note: nearly all actives have a fitted effect of over 55% in size
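HEK293 cells carry an SMN2 minigene-luciferase reporter in which exon 7 inclusion puts luciferase in frame. Cells were seeded at 2000 cells/well, attached for 10-12 hours, then exposed to compounds for 30-36 hours at 37C before ONE-Glo luminescence.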
Numbers stand for hits; i = inactive; ? = inconclusive; nt = no result shown; [ ] = remark or other dose. Calls come from the whole dose curve; as a rule, active = well fitted curve in the direction sought with a large enough effect; inconclusive = small, poorly fitted or top-dose-only effect, or another doubt; inactive = no such curve, though single readings can be large; an effect the other way counts as inactive or inconclusive.

SMILES	Luc counter	ELG1 genotoxic	NPC1 promoter act	FLuc modulator	Rab9 promoter act	SMN2 splice enh
COc1ccc(NC(=O)c2oc3ccccc3c2NC(=O)C2CC2)cc1OC	nt	i	i	17µM	i	nt
CCOC(=O)c1sc(NC(C)=O)nc1C	i	i	i	i	i	i
Cc1ccc(N=Nc2c(C)[nH]n(-c3ccccc3)c2=O)c(C)c1	i	i	i	i	i	nt
C#CCOC(=O)Nc1cccn(Cc2c(Cl)cccc2Cl)c1=O	i	i	i	17µM	i	i
Cc1c(/C=N/NC(=O)c2cccnc2)c2ccccn2c1C(=O)c1ccc(F)cc1	i	i	i	15.1µM	i	i
Cc1nc2ccn(Cc3ccco3)c(=O)c2cc1C(=O)Nc1ccc(F)cc1	nt	nt	nt	i	nt	nt
O=C(O)c1ccc(N/N=C/c2cn(Cc3ccccc3F)c3ccccc23)cc1	nt	?	i	21µM	?	nt
COc1ccc(C(=O)Nc2nc3ccccc3s2)cc1	nt	i	0.63µM	0.24µM	0.28µM	nt
Cc1ccc(-n2c(C)csc2=N)cc1	i	5.2µM	3.2µM	5.4µM	2µM	11µM
Cn1c(NC(=O)c2cccnc2)nc2ccccc21	?	i	3.2µM	?	3.5µM	13µM
CC(CCn1cccn1)NC(=O)c1cc(COc2ccc(F)cc2F)on1 (stereo unspecified)	i	i	i	i	i	nt
COC(=O)c1c(C)[nH]c(C=Nc2ccc(OC)cc2)c1C	nt	i	i	7.6µM	i	nt
O=C(NCCN1CCOCC1)c1ccc(Cc2nc3ccccc3[nH]2)cc1	i	nt	nt	nt	nt	nt
CC(=O)c1ccc(OCC(=O)Nc2ccc3nc(C)sc3c2)cc1	i	i	i	i	i	i
COc1ccccc1N1CCN(C(=O)c2ccc3[nH]c4c(c3c2)CC(C)CC4)CC1 (stereo unspecified)	i	i	i	19µM	i	i
CC(=O)NCCNC(=O)c1ccc(CSc2ccc(Cl)cc2)cc1	i	?	2.8µM	?	2.8µM	13µM
CCOC(=O)c1cnn(-c2ccccc2)c1NC(=O)c1cccs1	i	i	i	i	i	i
COc1cccc(OC)c1NC(=O)c1nc2c(nnn2Cc2ccccc2Cl)c(=O)[nH]1	i	i	i	?	i	i
O=C(Cn1cnc2ccccc2c1=O)c1ccc2ccccc2c1	i	nt	nt	?	nt	?
O=C(NCc1ccccc1)NC1COc2ccccc2C1 (stereo unspecified)	nt	nt	nt	i	nt	nt
Clc1ccc(CSc2ncn(-c3ccccc3)n2)cc1	i	i	i	i	i	i
COc1ccc(CCNC(=O)Cn2c(-c3ccc(F)cc3)cc(C(C)=O)c2C)cc1OC	nt	nt	nt	i	nt	nt
CCCCCCc1cc2cc(C(=O)NC)c(=N)oc2cc1O	i	i	i	i	i	i
CC(C)(C)c1ccc(C(=O)NCc2nnc(SCC(=O)NCc3ccco3)o2)cc1	nt	i	i	19µM	i	nt
CCc1ccccc1NC(=O)C1COc2ccccc2C1 (stereo unspecified)	nt	nt	nt	i	nt	nt
SMILES	Luc counter	ELG1 genotoxic	NPC1 promoter act	FLuc modulator	Rab9 promoter act	SMN2 splice enh
O=C(c1csnn1)N1CCC2(CC1)CN(c1ccccn1)C2	i	nt	nt	nt	nt	i
Cc1ccc(NC(=O)C(=O)NCC2CCCO2)cc1 (stereo unspecified)	i	?	?	?	4µM	14µM
CCOC(=O)c1c(C)[nH]c(C2=NNC(=Nc3ccc(OCC)cc3)SC2)c1C	i	i	i	?	i	i
CN(C)S(=O)(=O)c1cccc(NC(=O)c2cc3ccccc3o2)c1	i	i	i	8.49µM	?	i
COc1ccc(-c2nc3ccccc3n3c(-c4ccc(OC)cc4)c4c(=O)n(C)c(=O)n(C)c4c23)cc1	nt	nt	nt	i	nt	i
Fc1ccccc1CSc1nc2ncccc2[nH]1	i	10µM	?	15µM	?	22µM
COc1ccc(CNC(=O)Cc2c(C)c3cc4c(C)coc4c(C)c3oc2=O)cc1	nt	nt	nt	i	nt	i
O=C(Nc1ccn(-c2ccccc2)n1)c1ccccc1Br	i	?	?	?	i	16µM
COc1ccc(C(=O)Nc2ccc(C3CC3(Cl)Cl)cc2)cc1 (stereo unspecified)	i	i	i	1.5µM	?	nt
Cc1ccccc1C(=O)NC(=S)Nc1sc2c(c1C#N)CCCC2	i	i	i	19µM	i	i
COc1cccc(N2CCN(C(=O)C3Cc4ccccc4N3C(C)=O)CC2)c1 (stereo unspecified)	nt	nt	nt	i	nt	nt
CCCCCN1C=CC(=C2C(=O)c3ccccc3C2=O)C=C1	2.8µM	i	0.13µM	0.067µM	0.016µM	i
NNC(=O)CCc1ccc2ccc3ccccc3c2c1	i[7.66 µM]	nt	nt	nt	nt	i[9.22 µM]
COc1ccc2oc(=O)cc(CN(C)Cc3ccccc3)c2c1	nt	i	i	i	i	nt
CCOC(=O)c1cn[nH]c1NC(=S)Nc1ccc(OC)cc1	nt	?	0.28µM	0.19µM	0.32µM	nt
Cc1ccc(N2C(=O)c3ccc(N)cc3C2=O)cc1	nt	3.7µM	3.5µM	7.6µM	4µM	nt
O=C(COC(=O)c1ccco1)Nc1nc2c(F)c(F)c(F)cc2s1	nt	i	i	i	i	nt
CCc1ccc(-n2c(N3CCN(c4ccc(F)cc4)CC3)nc3ccccc3c2=O)cc1	nt	nt	nt	i	nt	i
CC(=O)Nc1sc2c(c1C#N)CCCC2	i	nt	nt	i	nt	i
CCCOc1ccc(NC(=O)CC2C(=O)N(c3cccc(OC)c3)C(=O)N2Cc2cccs2)cc1 (stereo unspecified)	nt	nt	nt	i	nt	nt
O=C(NCCc1ccccc1)c1nc(-c2cccs2)no1	i	?	?	13µM	5.6µM	14µM
O=C(CCC(=O)c1cccs1)OCC(=O)c1ccccc1F	nt	i	i	19µM	i	nt
COc1ccc(-c2cc(C(=O)Nc3c(C)nn(Cc4ccc(F)cc4)c3C)no2)cc1OC	nt	nt	nt	i	nt	i
CC(C)c1ccc(NC(=O)c2ccc(NS(C)(=O)=O)cc2)cc1	i	i	i	6.7µM	i	i
CN(C)c1ccc(/C=C2\N=C(C(C)(C)C)OC2=O)cc1	nt	i	i	1.5µM	i	nt
SMILES	Luc counter	ELG1 genotoxic	NPC1 promoter act	FLuc modulator	Rab9 promoter act	SMN2 splice enh
CCC(NC(=O)c1ccccc1NC(=O)c1ccc(OC)cc1)C(=O)N1CCCC1 (stereo unspecified)	i	i	i	17µM	i	?
Cc1c(C(=O)N2CCC(C)CC2)c(S(=O)(=O)N(Cc2ccccc2)C(C)(C)C)c(C)n1C	nt	nt	nt	i	nt	nt
Cc1ccc(/C=C/c2nc3ccccc3c(=O)[nH]2)cc1	nt	?	0.501µM	0.151µM	0.355µM	nt
COc1ccc(CNC(=S)Nc2cccc(OC)c2)cc1	nt	i	i	i	i	nt
CC(C)c1nc2sc3c(N4CCCCC4)ncnc3c2c2c1CCCC2	nt	nt	nt	i	nt	i
Cc1ccc(CSc2nc3ccc(NC(=O)COc4ccccc4)cc3s2)cc1	nt	nt	nt	i	nt	nt
N/C(=N\OC(=O)c1ccc2c(c1)OCO2)c1ccncc1	nt	?	3.2µM	1.5µM	2.5µM	nt
COc1ccc(CCNC(=O)c2cccs2)cc1OC	i	i	i	i	i	i
